The values below come from PubChem BioAssay AID588832 (Broad Institute, 2011).

Molecules are shown by their SMILES. The campaign covered roughly 8,000 compounds. Fewer than 10 were called active. How the calls were made is not given here. The list is a sample of the results.

For the test, the system named is hedgehog, isoform A (Drosophila melanogaster). As to the kind of experiment: Drosophila hedgehog isoform A inhibitors, primary screen, biochemical, plate reader, single concentration (AID 588832).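 Further: 0% = neutral control wells and 100% = positive control wells.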 Conditions: Biochemical plate reader assay, at 30.3 µM, hits give high values.
By inhibition is commonly meant the change of the read-out against control, counted positive when it falls. Take `COc1cc(-c2cc(=O)c3c(O)c(OC)c(OC)c(OC)c3o2)cc(OC)c1OC`: the inhibition is 3.45% (inactive).

For `Nc1nc2n(n1)C(c1cccc(Br)c1)CC(c1ccc(F)cc1)N2` (centres undefined), the inhibition is 23.4% (inactive).

With `COc1ccccc1C1C(C(N)=O)=C(C)Nc2nc(-c3ccc(Cl)cc3)nn21` (centres undefined), the inhibition is 19.2% (inactive).

For `O=C(CN1CCOc2ccccc21)NC1CCCCCCC1`, the inhibition was 25% (inactive).

For `COc1ccc(C(=O)NCc2ccc3c(c2)cc(C)n3C)cc1`, the inhibition is 5.23% (inactive).

Consider `O=C(C1COc2ccccc2O1)N1CCn2c(nc3ccccc32)C1` (centres undefined), for which the inhibition is 4.17% (inactive).

Consider `Cc1cc(C)n2c(SCC(=O)Nc3ccccc3)nnc2n1`, for which the inhibition is -12.9% (inactive).

Consider `COc1ccc(N2CCN(C(=O)c3ccc(CS(=O)(=O)c4ccccc4C)o3)CC2)cc1`, for which the inhibition is 7.34% (inactive).

On to `COc1ccc(CN2CCN(C(=O)Cn3ncn4cccc4c3=O)CC2)c(OC)c1OC`, for which the inhibition is 2.17% (inactive).

Regarding `COc1ccc(-n2c(Cc3cccn3C)nnc2SCC(=O)Nc2ccccc2OC)cc1`, the inhibition was 5% (inactive).

Regarding `C/C=C/c1cc(OC)c2c(c1)[C@H](C)[C@@H](c1ccc(O)c(OC)c1)O2`, the inhibition is 0% (inactive).

For the compound `COc1ccc(NC(=O)NCCCN2CCN(c3cc(C)ccc3C)CC2)cc1`, the inhibition is 3.64% (inactive).

In the case of `Cc1oc(-c2ccc(Cl)cc2)nc1CS(=O)CC(=O)NCc1cccs1` (centres undefined), the inhibition is 5.23% (inactive).

For `CCOc1ccc(NC(c2ccccn2)c2oc(CO)cc(=O)c2O)cc1` (centres undefined), the inhibition is 1.85% (inactive).

Turning to `Cc1cc2c(cc(C(=O)N3CCC(C(=O)N4CCCC4)CC3)n2Cc2c(F)cccc2Cl)o1`, the inhibition was 6.84% (inactive).

As for `O=c1cc(-c2ccc(O)cc2)oc2c(O)c(O)c(O)c(O)c12`, the inhibition is 89.5% (active).

Turning to `COc1ccc2[nH]c3c(c2c1)CCN1C(=O)N([C@@H](C)C(=O)NCc2ccc(C)cc2)C(=O)[C@]31C`, the inhibition was 0% (inactive).

For the compound `CCCCCCc1cc2cc(/C(N)=N/NC(=O)c3ccncc3)c(=O)oc2cc1O`, the inhibition was 10.7% (inactive).

Take `CSC1=NCCN1C(=O)c1ccc(S(=O)(=O)N2CCCC2)cc1`: the inhibition was -1.85% (inactive).

Consider `Cc1cc(Nc2ccc(C(C)C)cc2)n2ncnc2n1`, for which the inhibition is 6.72% (inactive).

With `COc1ccc(S(=O)(=O)NCc2ccc3c(c2)cc(C)n3C)cc1`, the inhibition is 62.3% (active).

Consider `O=C(NCCCN1CCOCC1)c1ccccc1N1C(=O)[C@@H]2Cc3c([nH]c4ccccc34)C(c3cccc(Cl)c3)N2C1=O` (some centres undefined), for which the inhibition is 0% (inactive).

For the compound `COc1ccccc1NC(=O)NCCCN1CCN(c2cccc(Cl)c2)CC1`, the inhibition is -5.49% (inactive).

In the case of `Cc1ccc(CNC(=O)[C@@H](NC(=O)C2CCN(C(=O)[C@@H]3CCCN3)CC2)C(C)C)cc1`, the inhibition was 8.17% (inactive).
